Reference: PubChem BioAssay (NCI)
About 79,000 compounds went through this panel and 15% of them were active in at least one assay; those are over-represented in the sample as a whole. Active and inactive are the calls of the source. No stated cut-off is given here; in the data, active means growth inhibition above about 70%; inactive means the rest.

Assays:
[1] = NCI Yeast Anticancer Drug Screen. Data for the rad50 strain (AID 155);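 further: 0% = growth of vehicle-only cultures of the same strain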; conditions: S. cerevisiae rad50 strain growth inhibition; at 50.0 µM; hits give high values
Method in brief: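 Vehicle-treated cultures provide the reference for the growth inhibition reported for compound-exposed, repair-deficient yeast.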

[2] = NCI Yeast Anticancer Drug Screen. Data for the mec2-1 strain (AID 157); conditions: S. cerevisiae mec2-1 strain, at 50.0 µM, hits give high values
Method in brief: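 Yeast mec2-1 mutant treated with compound. Readout: growth inhibition vs vehicle controls.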

[3] = NCI Yeast Anticancer Drug Screen. Data for the sgs1 mgt1 strain (AID 161);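 further: 0% = growth of cultures given vehicle only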; conditions: S. cerevisiae sgs1 mgt1 strain, at 50.0 µM, hits give high values
Method in brief: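 Read-out: growth inhibition vs vehicle controls. Cells: mutant yeast strain deficient in DNA damage repair.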

[4] = NCI Yeast Anticancer Drug Screen. Data for the cln2 rad14 strain (AID 165);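 further: 0% = growth equal to vehicle treated cultures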; conditions: S. cerevisiae cln2 rad14 strain, at 50.0 µM, hits give high values
Method in brief: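 cln2 rad14 yeast strain; compound exposure; growth inhibition read vs vehicle controls.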

[5] = NCI Yeast Anticancer Drug Screen. Data for the bub3 strain (AID 167); conditions: S. cerevisiae bub3 mutant strain, at 50.0 µM, hits give high values
Method in brief: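 Mutant yeast screening strain plus compound; vehicle-treated cultures serve as the 0% inhibition reference.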

[6] = NCI Yeast Anticancer Drug Screen. Data for the mlh1 rad18 strain (AID 175); conditions: S. cerevisiae mlh1 rad18 strain growth inhibition; at 50.0 µM; hits give high values
Method in brief: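 Yeast w/ defined DNA-repair lesions; compound exposure; growth vs vehicle controls → % inhibition.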

Measured: growth inhibition

CC(=O)OCc1ccc(C)c(COC(C)=O)c1
inactive: [1] 3.45% | [2] -20.6% | [3] -9.4% | [4] 3.8% | [5] 1.1% | [6] -9.4%

Cc1[nH]n(-c2ccccc2)c(=O)c1N=Nc1cccc(C(F)(F)F)c1
inactive: [1] 8.7% | [2] 14.7% | [3] 17.8% | [4] -4.75% | [5] 6.95% | [6] 15.7%

COc1c(C)c(C)c(Br)c(C)c1C
inactive: [1] 6.35% | [2] 7.65% | [3] 6.7% | [4] 15.6% | [5] 0.55% | [6] 12.2%

O=C=Nc1ccc(Cc2ccc(N=C=O)cc2)cc1 (tested in a mixture with another compound)
inactive: [1] -6.55% | [2] -1.5% | [3] -12.2% | [4] 8.95% | [5] -0.5% | [6] 14.3%

CCCCCC(/C=C/c1ncccc1OCCCCCC(=O)O)=N\NC1=NCCN1
inactive: [1] 16.8% | [2] -17.6% | [3] -13.6% | [4] -25.4% | [5] -44.6% | [6] 11.7%

COc1cc2c(cc1OC)C(CC(=O)NN=C(C)C)NCC2 (stereo unspecified)
inactive: [1] -20.6% | [2] -19.6% | [3] -10.2% | [4] 3.1% | [5] -16.8% | [6] -34.2%

CCOC(=O)CON
inactive: [1] -7.35% | [2] 1.9% | [3] -7.45% | [4] -51% | [5] -12.4% | [6] -5.8%

O=C(CCN1CCCCC1)c1cc2cc([N+](=O)[O-])ccc2oc1=O
inactive: [1] 55.1% | [2] 29.6% | [3] 23.2% | [4] -17.8% | [5] 47% | [6] 32.6%

ClC1=Cc2cccc3cccc1c23
inactive: [1] 1.55% | [2] 6.15% | [3] 0.2% | [4] 2.5% | [5] 12.4% | [6] 3.8%

COc1ccccc1C1C2=C(COC2=O)Oc2cc3c(cc21)OCO3 (stereo unspecified)
inactive: [1] -20.8% | [2] -8.25% | [3] -29.1% | [4] 3.75% | [5] 0.4% | [6] -11.9%

CC(O)CC(C)O (stereo unspecified)
inactive: [1] 1.9% | [2] -4.6% | [3] 2.95% | [4] -3.45% | [5] 6.15% | [6] 2.3%

CCOC(=O)c1cc(=O)[nH]c2ccc(OC)cc12
inactive: [1] 17.2% | [2] 22.2% | [3] 2.25% | [4] 35.6% | [5] 11.6% | [6] 7.05%

Cc1ccc2c(c1)C(OC(=O)Nc1ccccc1)CCC2 (stereo unspecified)
inactive: [1] 18.1% | [2] 2% | [3] 3.5% | [4] 6.05% | [5] 38% | [6] 5.1%

CC(=O)c1cccc2ccccc12
inactive: [1] -7.8% | [2] 5.55% | [3] 3.65% | [4] -9.1% | [5] -11.1% | [6] -5.95%

CCCCCCCCCCCCNC(=O)c1ccccc1O
inactive: [1] 13.2% | [2] 23.6% | [3] 17.9% | [4] 20.8% | [5] 10.6% | [6] 35.8%

O=C(CCc1ccccc1)NC(=S)Nc1cccc([N+](=O)[O-])c1
active: [6] 86%
inactive: [1] -1.75% | [2] 25.9% | [3] 53.5% | [4] -13.8% | [5] 52.2%

Cc1ccc(NC(=S)NC(Cc2ccccc2)c2ccccc2)cc1 (stereo unspecified)
inactive: [3] -1.05%
active: [1] 78.8% | [2] 79.2% | [4] 78.5% | [5] 90% | [6] 85.2%

O=C1NC(c2cccc3ccccc23)Nc2ccccc21 (stereo unspecified)
inactive: [1] 3.05% | [2] -14.8% | [3] 9.2% | [4] -6.6% | [5] 0.85% | [6] 0.8%

CC(=O)OC(CCN(C)C)c1ccccc1 (stereo unspecified)
inactive: [1] -1.35% | [2] -7.5% | [3] 0.6% | [4] -34.1% | [5] 24% | [6] -5.45%

NC(=O)c1nnn(Cc2ccccc2)c1C(N)=O
inactive: [1] -13.9% | [2] -11.4% | [3] 12.6% | [4] -33.6% | [5] 8% | [6] 3.85%

Cc1ccc(-n2cnc3sc4c(c3c2=O)CCCC4)cc1
inactive: [1] -12.2% | [2] -10.7% | [3] 0.7% | [4] -9.7% | [5] -7.65% | [6] -16.5%

Cc1c(/C=N/O)nc2ccccc2c1C(=O)O
inactive: [1] -15.1% | [2] -9.25% | [3] -6.5% | [4] -24.1% | [5] -3.85% | [6] -28.9%

Nc1cccc(N)n1
inactive: [1] 7.65% | [2] -12.2% | [3] -15.8% | [4] 5.7% | [5] -0.7% | [6] -14.6%

O=C1CCCc2cc3c(cc21)CC1(Cc2ccccc2C1)C3
inactive: [1] -12.2% | [2] -27.8% | [3] 9.4% | [4] -6.4% | [5] 36.9% | [6] -14.7%

Cc1ccc(S(=O)(=O)N2CCSCCSCCSCCN(S(=O)(=O)c3ccc(C)cc3)CC2)cc1
inactive: [1] 7.05% | [2] -0.8% | [3] 4.25% | [4] 15.6% | [5] -4.1% | [6] 23.1%

Cc1cccc(NC(=O)COc2ccc(Cl)cc2C)c1
inactive: [1] 8.35% | [2] 4.4% | [3] 9.55% | [4] 39.5% | [5] 0.4% | [6] -0.2%

O=C(O)c1ccc(F)c([N+](=O)[O-])c1
inactive: [1] 7.15% | [2] -16.6% | [3] 17.4% | [4] -22.6% | [5] -11.6% | [6] 12.4%

CC(=O)C1=CN(C)c2ccccc2S1
inactive: [1] 29.6% | [2] 1.75% | [3] 12.2% | [4] -2.55% | [5] -12.8% | [6] 6.15%

Cc1cc2ccc(OC(=O)c3ccc(N=C(N)N)cc3)cc2oc1=O
inactive: [1] -8.95% | [2] 4.3% | [3] -29.6% | [4] -47.8% | [5] -24.6% | [6] 13.7%

O=C(O)CNC(=O)CNC(=O)c1ccc2ccccc2n1
inactive: [1] 2.7% | [2] -4.05% | [3] 11.1% | [4] 10.7% | [5] -14.3% | [6] 15.9%

CCCCN(CCO)CCO
inactive: [1] -4.95% | [2] -8.45% | [3] 9.3% | [4] 14.8% | [5] 9.4% | [6] 2.75%

N#C/C(=N\NC(=O)c1ccncc1)c1ccc(Cl)cc1
inactive: [1] -3% | [2] 3.6% | [3] 3.75% | [4] -30.2% | [5] -9.75% | [6] 4.65%

COC(=O)CNc1cccc([N+](=O)[O-])c1
inactive: [1] -3.45% | [2] 5.15% | [3] -3.65% | [4] -14.7% | [5] -11.3% | [6] -19.2%

Cc1cc(Cl)ccc1-n1nc(C)c2c(N)nc(N)nc21
inactive: [1] 17.4% | [2] 6.5% | [3] 13.7% | [4] -1.55% | [5] 24.7% | [6] 23.1%

CC(=O)c1c[nH]c(=O)c2cc3c(cc12)OCO3
inactive: [1] -42.8% | [2] -14.1% | [3] -7.85% | [4] -10.4% | [5] 12.8% | [6] -8.3%

CN(C)CCN(C(=Nc1ccccc1)N1CCCC1)c1ccccc1
inactive: [1] -18.7% | [2] -30.8% | [3] -30.4% | [4] 17.1% | [5] 0.45% | [6] 4.5%

Cc1onc(-c2ccccc2)c1NC(=O)OCc1ccc(-c2cc(C(F)(F)F)cc(C(F)(F)F)c2)o1
inactive: [1] -0.4% | [2] -14.9% | [3] -2.65% | [4] 9.7% | [5] 4.4% | [6] 11.8%

NC1(N)ON(c2ccc(C=O)cc2)C(c2ccc([N+](=O)[O-])cc2)S1 (stereo unspecified)
inactive: [1] 18.3% | [2] 8.45% | [3] 11% | [4] 16.3% | [5] -0.7% | [6] 16.7%

COc1cc(N)c(OC)nn1
inactive: [1] -1.1% | [2] 9.4% | [3] 3.15% | [4] -14.8% | [5] 11.3% | [6] -10.4%

O=S(=O)(O)c1cc[n+]([O-])cc1
inactive: [1] 1.6% | [2] 12.7% | [3] -2.8% | [4] 32.5% | [5] 11.8% | [6] -8.65%

O=C(Nc1ccccc1)c1cc2cc(N=Nc3ccc(Br)cc3)ccc2oc1=O
inactive: [1] 4.2% | [2] -4.7% | [3] -0.4% | [4] 16.1% | [5] -17.1% | [6] -13.1%
